The results in this text go back to PubChem BioAssay (NCI).

Some test systems named below: SR leukemia; OVCAR-8 ovarian; OVCAR-5 ovarian; OVCAR-4 ovarian; IGROV1 ovarian; OVCAR-3 ovarian; HS 578T breast; NCI/ADR-RES ovarian.
Holding throughout (experiment): NCI-60 one-dose screen, 48 h (100 = growth as untreated, 0 = no growth, -100 = all killed)
In the next test the test system is RPMI-8226 leukemia. The following applies: 10 µM unless noted.
Another test deals with SK-OV-3 ovarian. The following applies: 10 µM unless noted.

“And” between values parts separate entries of the source, which are not always exact repeats. Identical values can stand only once. This is part of a sample that, as a whole, favours compounds with a hit. Of some 83,000 tested, about 20% had one in any assay.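 Compound tested at a single concentration for 48 hours in 96-well plates; a percent growth value below 10 was scored as active.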 The source made the active and inactive calls.

Turning to `O=C1CCN(Cc2ccccc2)C(=S)N1`, the growth is 65.4% (inactive) and 101% (inactive) with SR leukemia (10 µM unless noted); 94.5% (inactive) and 102% (inactive) with RPMI-8226 leukemia; 106% (inactive) and 107% (inactive) in the test with OVCAR-8 ovarian (10 µM unless noted); 106% (inactive) and 101% (inactive) with OVCAR-5 ovarian (10 µM unless noted); 100% (inactive) in the test with OVCAR-4 ovarian (10 µM unless noted); 101% (inactive) in the test with SK-OV-3 ovarian. Also, the growth with IGROV1 ovarian (10 µM unless noted) was 92.4% (inactive) and 91.5% (inactive); with OVCAR-3 ovarian (10 µM unless noted), 123% (inactive) and 103% (inactive); with HS 578T breast (10 µM unless noted), 114% (inactive) and 81.7% (inactive); with NCI/ADR-RES ovarian (10 µM unless noted), 106% (inactive) and 103% (inactive).
As to `O=C(Nc1cccc(-n2ccc3c(NC(=O)c4ccccc4)nccc32)c1)c1ccc(Cl)c(C(F)(F)F)c1`, the growth was -21.7% (active) and 4.99% (active) in the test on SR leukemia (10 µM unless noted); -47.6% (active) and 32.3% (inactive) in the test with RPMI-8226 leukemia; 44.6% (inactive) in the test on OVCAR-8 ovarian (10 µM unless noted); 16.2% (inactive) and 76.5% (inactive) in the test with OVCAR-5 ovarian (10 µM unless noted); 6.88% (active) and 70.1% (inactive) with OVCAR-4 ovarian (10 µM unless noted); 11.8% (inactive) and 70.6% (inactive) with SK-OV-3 ovarian. The growth in the test with IGROV1 ovarian (10 µM unless noted) is 4.27% (active) and 56.4% (inactive); with OVCAR-3 ovarian (10 µM unless noted), -86.6% (active) and 51.6% (inactive); in the test on HS 578T breast (10 µM unless noted), 90.1% (inactive); in the test on NCI/ADR-RES ovarian (10 µM unless noted), -33% (active) and 58.4% (inactive).
Take `COc1ccc(Cl)cc1C(=O)NCCc1ccc(S(=O)(=O)NC(=O)NC2CCCCC2)cc1`: the growth is 105% (inactive) and 90% (inactive) in the test with SR leukemia (10 µM); 61.3% (inactive) with SR leukemia (100 µM); 104% (inactive) and 99.5% (inactive) with RPMI-8226 leukemia; 99.8% (inactive) and 100% (inactive) with OVCAR-8 ovarian (10 µM); 67.3% (inactive) with OVCAR-8 ovarian (100 µM); 111% (inactive) and 112% (inactive) with OVCAR-5 ovarian (10 µM). The growth is 101% (inactive) in the test on OVCAR-5 ovarian (100 µM); 117% (inactive) and 103% (inactive) in the test with OVCAR-4 ovarian (10 µM); 58.7% (inactive) with OVCAR-4 ovarian (100 µM); 103% (inactive) and 96.1% (inactive) with SK-OV-3 ovarian; 119% (inactive) and 99.4% (inactive) in the test on IGROV1 ovarian (10 µM); 69.2% (inactive) in the test with IGROV1 ovarian (100 µM). The growth is 112% (inactive) and 121% (inactive) in the test with OVCAR-3 ovarian (10 µM); 66.1% (inactive) with OVCAR-3 ovarian (100 µM); 94.7% (inactive) and 110% (inactive) in the test with HS 578T breast (10 µM); 54.8% (inactive) in the test with HS 578T breast (100 µM); 103% (inactive) and 107% (inactive) in the test on NCI/ADR-RES ovarian (10 µM); 76.6% (inactive) in the test with NCI/ADR-RES ovarian (100 µM).
Take `COC(=O)[C@H]1CCCN1C(=O)C1CCCN1C(=O)[C@@H](Cc1ccccc1)NC(=S)Nc1cc(C(F)(F)F)cc(C(F)(F)F)c1` (stereo partly drawn): the growth is 95.2% (inactive) and 67.5% (inactive) with SR leukemia (10 µM unless noted); 109% (inactive) and 66.2% (inactive) with RPMI-8226 leukemia; 100% (inactive) and 87% (inactive) in the test on OVCAR-8 ovarian (10 µM unless noted); 98.9% (inactive) and 90.4% (inactive) in the test on OVCAR-5 ovarian (10 µM unless noted); 104% (inactive) and 80.7% (inactive) in the test with OVCAR-4 ovarian (10 µM unless noted); 128% (inactive) and 109% (inactive) in the test on SK-OV-3 ovarian. The growth with IGROV1 ovarian (10 µM unless noted) is 123% (inactive) and 69.8% (inactive); with OVCAR-3 ovarian (10 µM unless noted) it was 111% (inactive) and 77.1% (inactive); with HS 578T breast (10 µM unless noted) it was 105% (inactive) and 98.2% (inactive); with NCI/ADR-RES ovarian (10 µM unless noted) it was 109% (inactive) and 93.9% (inactive).
Turning to `CCOC(=O)Nc1ccc2c(c1)/C(=N\NC(N)=S)c1ccccc1-2`, the growth in the test with SR leukemia (10 µM unless noted) is 47.2% (inactive) and 34.7% (inactive); with RPMI-8226 leukemia, 22.3% (inactive); in the test on OVCAR-8 ovarian (10 µM unless noted), 34.6% (inactive) and 55.5% (inactive); in the test with OVCAR-5 ovarian (10 µM unless noted), 105% (inactive) and 92% (inactive); with OVCAR-4 ovarian (10 µM unless noted), 61% (inactive) and 77.1% (inactive); in the test on SK-OV-3 ovarian, 96.5% (inactive) and 93.2% (inactive). For the same compound, the growth with IGROV1 ovarian (10 µM unless noted) is 93.5% (inactive) and 103% (inactive); in the test on OVCAR-3 ovarian (10 µM unless noted), 48% (inactive) and 83.4% (inactive); in the test on HS 578T breast (10 µM unless noted) it was 69.9% (inactive) and 92.9% (inactive); in the test with NCI/ADR-RES ovarian (10 µM unless noted), 29.5% (inactive) and 45.6% (inactive).
Consider `COc1ccc(NC(=S)Nc2ccccn2)cc1`, for which the growth in the test with SR leukemia (10 µM unless noted) was 90.5% (inactive); in the test on RPMI-8226 leukemia it was 93% (inactive); in the test with OVCAR-8 ovarian (10 µM unless noted), 96.5% (inactive); with OVCAR-5 ovarian (10 µM unless noted) it was 97.7% (inactive); in the test on OVCAR-4 ovarian (10 µM unless noted) it was 110% (inactive); with SK-OV-3 ovarian it was 98% (inactive). Besides, the growth is 106% (inactive) with IGROV1 ovarian (10 µM unless noted), 97% (inactive) in the test with OVCAR-3 ovarian (10 µM unless noted), 101% (inactive) in the test with HS 578T breast (10 µM unless noted) and 99.8% (inactive) with NCI/ADR-RES ovarian (10 µM unless noted).
Regarding `CC(CN=Cc1ccccc1O)N=Cc1ccccc1O` (stereo not drawn), the growth with SR leukemia (10 µM unless noted) was 100% (inactive); in the test on RPMI-8226 leukemia, -6.87% (active) and 94% (inactive); in the test with OVCAR-8 ovarian (10 µM unless noted), 106% (inactive) and 108% (inactive); with OVCAR-5 ovarian (10 µM unless noted) it was 104% (inactive) and 95.5% (inactive); in the test with OVCAR-4 ovarian (10 µM unless noted), 109% (inactive) and 103% (inactive); in the test on SK-OV-3 ovarian, 104% (inactive) and 86.4% (inactive). For the same compound, the growth is -14.8% (active) and 112% (inactive) with IGROV1 ovarian (10 µM unless noted); 97.4% (inactive) and 112% (inactive) in the test on OVCAR-3 ovarian (10 µM unless noted); 90.7% (inactive) with HS 578T breast (10 µM unless noted); 105% (inactive) and 101% (inactive) in the test with NCI/ADR-RES ovarian (10 µM unless noted).
Regarding `CC(C)Oc1ccc2cc(-c3nn(CC4CCNCC4)c4ncnc(N)c34)ccc2c1`, the growth was 18.3% (inactive) and -42.2% (active) in the test on SR leukemia (10 µM unless noted); 46.6% (inactive) and -53.2% (active) in the test on RPMI-8226 leukemia; 90.8% (inactive) and 38.9% (inactive) with OVCAR-8 ovarian (10 µM unless noted); 80.1% (inactive) and 40.2% (inactive) in the test with OVCAR-5 ovarian (10 µM unless noted); 100% (inactive) and 30.9% (inactive) in the test with OVCAR-4 ovarian (10 µM unless noted); 75.8% (inactive) and 13.3% (inactive) with SK-OV-3 ovarian. Also, the growth in the test with IGROV1 ovarian (10 µM unless noted) is 92.1% (inactive) and 42.4% (inactive); in the test on OVCAR-3 ovarian (10 µM unless noted), 92.2% (inactive) and 33.9% (inactive); in the test with HS 578T breast (10 µM unless noted) it was 75.7% (inactive) and -8.78% (active); with NCI/ADR-RES ovarian (10 µM unless noted), 94.7% (inactive) and 64.2% (inactive).
